The list is not random: actives were taken first. Their share in the collection is about 19%.
HT1080 IDH1KD tx: qHTS for induction of synthetic lethality in tumor cells producing 2HG: qHTS for the HT-1080-IDH1KD cell line. HT-1080 IDH1 knockdown viability, ATP luminescence, 48 h. actives 2% (n = 360,000). AID 686971, 2013. Potency, µM (top dose mostly 46.1 µM), for the others: top-dose activity, negative = toxicity, hits mostly cytotoxic;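 further: potency means the concentration at half of the fitted maximal effect; 0% = DMSO wells and -100% = cell-free medium wells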
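Assay cells: HT-1080 with IDH1 knockdown, 750 per well, RPMI/5% FBS. Exposure: 48 h at 37 °C following 2 h pre-incubation. Read: CellTiter-Glo luminescence; fitted concentration-response, curve class assigned.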
HT1080-NT tox: qHTS for induction of synthetic lethality in tumor cells producing 2HG: qHTS for the HT-1080-NT fibrosarcoma cell line; HT-1080-NT fibrosarcoma viability, CellTiter-Glo ATP luminescence, 48 h; Potency, µM (series often up to 46.1 µM), without a hit: at the top dose activity, negative = less viability, actives largely listed as cytotoxic; actives 1.6% (n = 360,000); AID 686970, 2013;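 further: NT is the 2HG producing partner of a matched IDH1 knockdown line; potency means the concentration at half of the fitted maximal effect; 0% = DMSO-treated cells and -100% = media-only wells without cells; nearly all actives have a fitted effect of over 55% in size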
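Viability by CellTiter-Glo luminescence after 48 h compound exposure at 37C of HT-1080-NT cells (750/well, RPMI, 5% FBS). % activity scaled between DMSO wells and medium-only wells, then curve-fitted and categorized by curve class.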
IL1B secr inh: qHTS for Inhibitors of Inflammasome Signaling: IL-1-beta AlphaLISA Primary Screen; THP-1 LPS/ATP IL-1B secretion, AlphaLISA, 16 h; active compounds read low; activity change, % at 57.5 µM; actives 4.7% (n = 360,000); in the data active means activity change below about -50%; inconclusive means mostly about -30% to -49%
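Secreted IL-1B measured by AlphaLISA bead assay after 16 h compound exposure of THP-1 cells; compounds (final up to 57.5 uM) added 1 h before LPS (250 ng/mL) and ATP (1.25 mM) stimulation; lower signal means less secretion.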
TDP1 cell noCPT: qHTS for Inhibitors of human tyrosyl-DNA phosphodiesterase 1 (TDP1): qHTS in cells in absence of CPT. DT40 Tdp1-/- hTDP1 cells, no CPT, ATP luminescence, 48 h. Potency, µM (top dose mostly 46.2 µM), for the others: top-dose activity change, negative = growth inhibition, usual class: inhibitors. actives 15% (n = 420,000). AID 686978, 2013; further: potency means the concentration at half of the fitted maximal effect; nearly all actives have a fitted effect of over 55% in size
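Readout: luminescence from CellTiter-Glo after 30 min in the dark at RT. Cells: DT40 Tdp1-/- with stable hTDP1, 400/well. Exposure: compounds alone, ≥48 hr, 37 °C.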
TDP1 cell CPT: qHTS for Inhibitors of human tyrosyl-DNA phosphodiesterase 1 (TDP1): qHTS in cells in presence of CPT | actives 12% (n = 420,000) | Potency, µM (doses to about 46.2 µM), for inactives: at the top dose activity change, negative = growth inhibition, hits mostly inhibitors | chicken DT40 Tdp1-/-;hTDP1 cells + 20 nM CPT, ATP luminescence, 48 h; further: potency means the concentration at half of the fitted maximal effect; nearly all actives have a fitted effect of over 55% in size
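Chicken DT40 Tdp1-/- cells stably complemented with human TDP1 were seeded at 400 cells/well in medium containing 20 nM camptothecin, exposed to pin-transferred compounds, and grown at 37 °C for at least 48 hr. Viability was read as ATP luminescence.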
Numbers without * were called inactive; ? = inconclusive; nt = not tested or not shown; [ ] = dose if it differs, or a comment. Unless noted, the call rests on the fitted dose curve; in most records, active means well fitted curve in the direction sought with a large enough effect; inconclusive means small, poorly fitted or top-dose-only effect, or another doubt; inactive means no such curve, though single readings can be large; an effect the other way counts as inactive or inconclusive. Unless noted, on the % scale 0 is the no-effect control and ±100 the full control effect.

SMILES	HT1080 IDH1KD tx	HT1080-NT tox	IL1B secr inh	TDP1 cell noCPT	TDP1 cell CPT
OC(CN1CCN(Cc2ccc3c(c2)OCO3)CC1)c1c[nH]c2ccccc12 (configuration not stated)	1%	-3%	?	?	12µM*
O=C(COc1ccc([N+](=O)[O-])cc1)Nc1ccc(C(=O)NCc2cccnc2)cc1	8%	15%	12	3%	-22%
COc1ccccc1-c1ccnc(-n2ncc(C(=O)NC3CCCN(Cc4ccccc4)C3)c2C)n1 (configuration not stated)	nt	nt	nt	-28%	10%[9.04 µM]
COC(=O)c1cc2sccc2n1CC(=O)Nc1cc(OC)cc(OC)c1	-29%	?	-12	-25%	-19%
Cc1nn(CCOc2cccc(Br)c2)c(C)c1[N+](=O)[O-]	1%	4%	-2	0%	3%
Cc1cc(NCc2ccco2)nc2cc(O)ccc12	2%	0%	1	?	?
COc1ccc(NC(=O)C[C@H]2C(=O)N(c3ccccc3)C[C@@H]2Cc2ccccc2)cc1	-10%	1%	-23	?	-23%
Cc1cc(C)n(Cc2cccc(C(=O)NCC3Cc4cccc(-c5ncccn5)c4O3)c2)n1 (configuration not stated)	nt	nt	nt	-29%	1%[9.04 µM]
N#Cc1cccc(S(=O)(=O)NCc2nnc3ccccn23)c1	-1%	3%	0	3%	-2%
CC(C)CC1=NN(C(=O)c2ccncc2)C(O)(C(F)(F)F)C1 (configuration not stated)	-2%	-14%	-11	3.3µM*	2.9µM*
COc1ccc(/C=C/CN2CCN(Cc3ccc(F)cc3)C(CCO)C2)cc1 (configuration not stated)	-8%	-16%	-55*	29µM*	?
O=S1(=O)c2cccc3cccc(c23)N1Cc1nnc(-c2ccccc2Br)o1	?	-1%	-21	18µM*	15µM*
C[n+]1ccc(/C=C/c2ccc([N+](C)(C)C)cc2)c2ccccc21	nt	nt	nt	0.16µM*	0.14µM*
CCOC(=O)c1c2c(n3ccccc13)C(=O)c1ccccc1C2=O	nt	nt	nt	10µM*	10µM*
O=C1CCN(CCc2ccccc2)CCN1[C@H](CSc1ccccc1)Cc1ccccc1	-13%	-23%	-64*	11µM*	21µM*
Cc1ccc(C)c(OCCC(=O)OCC(=O)Nc2cc(S(=O)(=O)N3CCOCC3)ccc2C)c1	1%	2%	-4	-12%	-7%
CCOC(=O)CCc1c(C)nc2c(c(C)nn2-c2ccccc2)c1C	8%	9%	0	0%	?
CCOC(=O)c1ccc(NC(=O)CN2C(=O)NC3(CCCCCCC3)C2=O)cc1	?	?	0	?	15µM*
CCOC1=C2[C@H](c3ccc(CC)cc3)N(S(=O)(=O)c3ccc(C)cc3)C[C@H]2n2c(=O)n(-c3ccccc3)c(=O)n2C1	21%	10%	10	-11%	-20%
COCCNC(=S)NNC(=O)c1cccs1	4%	18%	16	-10%	0%
O=[N+]([O-])c1cccc(/C=C/c2ccncc2)c1	-11%	0%	?	-24%	-21%
Cc1ccc(S(=O)(=O)N2CCN(CC(=O)N3CCCC3)CC2)c(C)c1	-1%	13%	-29	-6%	2%
O=C(CCNc1ccc(F)cc1)c1cccc([N+](=O)[O-])c1	?	?	-16	23µM*	16µM*
C=CC[C@@H](Cc1ccc(F)cc1)C(=O)OC[C@@H]1CCCN1C(=O)[C@H](CC=C)CC(=O)N(CCO)Cc1ccccc1	-7%	-20%	-61*	18µM*	?
Nn1c(SCC(=O)NCC2CCCO2)nnc1-c1ccc(OC(F)F)cc1 (configuration not stated)	3%	-4%	-1	0%	-8%
SMILES	HT1080 IDH1KD tx	HT1080-NT tox	IL1B secr inh	TDP1 cell noCPT	TDP1 cell CPT
COc1ccccc1C1c2[nH]c3ccccc3c2CCN1Cc1cnc(C)s1 (configuration not stated)	0%	0%	6	18µM*	?
COc1cc(CNC(C)C)c(Br)cc1OC1CCCC1	-12%	-1%	-3	-22%	4%
CC(C)(C)C(=O)C(Cl)C(=O)Nc1ccccc1 (configuration not stated)	?	2%	?	4.1µM*	5.2µM*
NC(=O)c1ccc(Cn2c(C(=O)c3cc(Cl)c(N)c(Cl)c3)c3ccccc3[n+]2[O-])cc1	12µM*	16µM*	29	?	?
Cc1ccccc1-c1nnc(SCC(=O)c2c(N)n(C3CC3)c(=O)[nH]c2=O)o1	0%	1%	-6	?	-27%
O=C(NNC(=O)c1ccccc1F)c1cccs1	0%	0%	-4	-13%	3%
COC(=O)C1CCCCN1Cc1ccc2c(c1)CN(C1CCSCC1)CCO2 (configuration not stated)	nt	nt	nt	-26%	-4%[9.04 µM]
Cn1cnnc1SCC(=O)Nc1cc(S(=O)(=O)N2CCCCC2)ccc1Cl	-1%	0%	17	11%	9%
C=CCNC(=S)/N=c1/ccccn1CCC	-1%	-1%	33	23µM*	?
Cc1cnc(C)c(Nc2nc(C(N)Cc3ccccc3)cs2)n1 (configuration not stated)	?	?	-18	?	?
CC(C)CC1=NN(C(=O)c2cccnc2)C(O)(C(F)(F)F)C1 (configuration not stated)	17%	7%	14	2.9µM*	4.1µM*
COc1ccc(OC)c(N(CC(=O)Nc2ccc3c(c2)OCCO3)S(C)(=O)=O)c1	1%	-3%	-15	-31%	-12%
Cc1ccc(OCCCc2c(C)n[nH]c2C)cc1	-22%	-15%	-16	16µM*	?
